Assay [1] in a line: optical density shifts of acrAB sulA E. coli – strain DRC41, OD650, 48 h, E. coli filamentation inducer project, primary screen (AID 1152).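 Also: E. coli MC1000 strain DRC41 lacking acrAB efflux pump and sulA.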 Conditions: higher = more signal, called active from +8 up or from −8 down.
A short description of assay [2]: probe aLefty1 binding on compound microarray – biochemical, small-molecule microarray, 635/667 nm fluorescence, primary screen (AID 1153).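 Also: score merges spot fluorescence with signal-to-noise ratio from the scanned slide images.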 Conditions: higher = more signal.
A short description of assay [3]: plasmodial surface anion channel blockers, osmotic lysis – cell-based, P. falciparum Indochina, OD700, 1 h, primary screen (AID 1154). Conditions: P. falciparum Indochina infected RBC osmotic lysis, higher = more signal, called active from +8 up or from −8 down.
A short description of assay [4]: plasmodial surface anion channel blockers, osmotic lysis – cell-based, P. falciparum Indochina, OD700, 2 h, primary screen (AID 1155).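 Also: lysis reports solute entry through the parasite surface anion channel PSAC.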 Conditions: P. falciparum Indochina infected erythrocytes, higher = more signal, called active from +8 up or from −8 down.
Assay [5] is described as follows: changes in parasitized red cell lysis, either direction – P. falciparum Indochina, OD700, 3 h, PSAC antagonist project, primary screen (AID 1156). Conditions: P. falciparum-infected erythrocytes, osmotic lysis, higher = more signal, called active from +8 up or from −8 down.
The nature of assay [6]: plasmodial surface anion channel blockers, osmotic lysis – cell-based, P. falciparum Indochina, OD700, 18 h, primary screen (AID 1157). Conditions: P. falciparum Indochina infected erythrocytes, osmotic lysis OD700, 18 h; higher = more signal, called active from +8 up or from −8 down.
Assay [7] can be described thus: S6 kinase pathway phospho-S6 level changes – cell-based, A549, cytoblot, luminescence, serum-stimulated, primary screen (AID 1158).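 Also: serum-stimulated A549 lung adenocarcinoma cells; signal is phosphorylated S6 detected by cytoblot immunostaining with HRP secondary.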 Conditions: 5 h, higher = more signal.
In assay [8] the target is NADPH oxidase 2 (Homo sapiens) (UniProt P04839). Kind of assay: compounds shifting NOX2 Amplex Red fluorescence – cell-based, HEK293-NOX2, PMA-stimulated, NOX inhibitor project, primary screen (AID 1159). Also: test concentration not given here. Conditions: 45 min, higher = more signal, called active from +8 up or from −8 down.
Assay [9] addresses NADPH oxidase 4 (Homo sapiens) (UniProt Q9NPH5). Nature of the assay: compounds shifting NOX4 Amplex Red fluorescence – cell-based, HEK293-NOX4, tetracycline-induced, NOX inhibitor project, primary screen (AID 1160). Conditions: HEK293-NOX4, Amplex Red H2O2 fluorescence, 45 min; higher = more signal, called active from +8 up or from −8 down.
Assay [10] has as its target NADPH oxidase 5 (Homo sapiens) (UniProt Q96PH1). Kind of assay: compounds shifting NOX5 Amplex Red fluorescence – cell-based, HEK293-NOX5, NOX inhibitor project, primary screen (AID 1161). Conditions: HEK293-NOX5, ionomycin, 45 min, higher = more signal.

SMILES strings stand for the structures. The source made the active and inactive calls.

Chain of NADPH oxidase 2 (Homo sapiens) (P04839 whole entry, looked up): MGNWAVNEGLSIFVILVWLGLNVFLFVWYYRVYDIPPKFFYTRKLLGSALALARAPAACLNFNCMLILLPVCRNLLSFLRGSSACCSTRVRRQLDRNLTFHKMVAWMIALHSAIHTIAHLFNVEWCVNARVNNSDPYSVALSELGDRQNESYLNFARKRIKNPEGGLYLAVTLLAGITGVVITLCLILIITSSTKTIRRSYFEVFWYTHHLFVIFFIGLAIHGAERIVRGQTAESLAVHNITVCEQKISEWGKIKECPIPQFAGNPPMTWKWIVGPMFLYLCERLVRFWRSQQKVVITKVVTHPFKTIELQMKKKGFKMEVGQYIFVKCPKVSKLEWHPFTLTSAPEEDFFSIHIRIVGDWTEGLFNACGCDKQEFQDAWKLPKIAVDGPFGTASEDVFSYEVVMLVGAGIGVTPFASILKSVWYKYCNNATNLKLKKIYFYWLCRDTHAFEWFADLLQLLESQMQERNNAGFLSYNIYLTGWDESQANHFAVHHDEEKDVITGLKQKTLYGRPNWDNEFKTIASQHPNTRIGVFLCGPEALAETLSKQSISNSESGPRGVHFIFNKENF
Chain of NADPH oxidase 4 (Homo sapiens) (Q9NPH5 whole entry, looked up): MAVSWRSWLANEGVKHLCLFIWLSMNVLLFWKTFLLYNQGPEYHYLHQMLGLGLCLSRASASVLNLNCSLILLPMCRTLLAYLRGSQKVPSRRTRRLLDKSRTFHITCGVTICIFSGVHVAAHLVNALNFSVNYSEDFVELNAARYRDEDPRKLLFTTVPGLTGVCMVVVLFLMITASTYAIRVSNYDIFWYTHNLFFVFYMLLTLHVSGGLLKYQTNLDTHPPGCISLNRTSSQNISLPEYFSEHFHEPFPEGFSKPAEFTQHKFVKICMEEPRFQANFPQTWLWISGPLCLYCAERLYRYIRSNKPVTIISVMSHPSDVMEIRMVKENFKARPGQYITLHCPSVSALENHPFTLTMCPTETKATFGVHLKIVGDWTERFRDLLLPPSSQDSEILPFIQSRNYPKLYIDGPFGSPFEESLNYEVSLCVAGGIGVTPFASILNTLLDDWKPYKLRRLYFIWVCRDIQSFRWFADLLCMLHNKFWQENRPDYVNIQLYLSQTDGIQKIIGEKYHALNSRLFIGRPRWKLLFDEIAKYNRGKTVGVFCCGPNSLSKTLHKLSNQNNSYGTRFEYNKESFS
Chain of NADPH oxidase 5 (Homo sapiens) (Q96PH1 whole entry, looked up): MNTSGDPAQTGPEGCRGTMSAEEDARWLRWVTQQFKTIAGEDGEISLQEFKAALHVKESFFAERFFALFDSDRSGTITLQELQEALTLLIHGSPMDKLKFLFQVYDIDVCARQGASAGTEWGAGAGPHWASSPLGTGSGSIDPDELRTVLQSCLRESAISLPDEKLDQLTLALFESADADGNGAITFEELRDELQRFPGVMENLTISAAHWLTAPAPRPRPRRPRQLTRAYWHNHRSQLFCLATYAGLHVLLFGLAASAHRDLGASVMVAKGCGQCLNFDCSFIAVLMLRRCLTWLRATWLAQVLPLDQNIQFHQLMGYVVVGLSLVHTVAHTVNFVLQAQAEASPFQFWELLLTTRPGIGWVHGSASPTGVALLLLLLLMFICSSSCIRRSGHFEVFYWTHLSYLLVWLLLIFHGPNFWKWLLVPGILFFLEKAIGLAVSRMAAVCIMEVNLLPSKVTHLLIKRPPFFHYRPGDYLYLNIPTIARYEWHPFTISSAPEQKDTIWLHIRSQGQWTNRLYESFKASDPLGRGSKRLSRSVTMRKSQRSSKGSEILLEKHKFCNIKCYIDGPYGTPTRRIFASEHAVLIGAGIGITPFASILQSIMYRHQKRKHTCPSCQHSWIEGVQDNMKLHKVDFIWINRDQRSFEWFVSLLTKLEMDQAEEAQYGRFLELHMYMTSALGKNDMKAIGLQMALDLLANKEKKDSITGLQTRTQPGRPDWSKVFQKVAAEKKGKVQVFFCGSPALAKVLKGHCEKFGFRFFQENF

In the case of `O=C1C2C=CC(C(O)c3ccccc3)N(Nc3ccccc3F)C2C(=O)N1c1ccccc1` (stereo not given), the z-score in [1] is 0.0394 (inactive); in assay [3] it was 7.12 (inactive); in [4], 1.21 (inactive); in assay [5], 0.368 (inactive); in assay [6], 0.632 (inactive); in [7], 0.113. Moreover, the figures for the z-score in assay [8], in [9] and in assay [10] were -2.07 (inactive), -3.6 (inactive) and -2.26, respectively. The compound further had a composite z-score in assay [2] of 0.002.
In the case of `Cc1cc(C)c(C(O)C2C=CC3C(=O)N(c4ccccc4)C(=O)C3N2Nc2ccc(C(C)C)cc2)c(C)c1` (stereo not given), the z-score in assay [1] was -1.53 (inactive); in assay [3], 1.02 (inactive); in assay [4] it was 1.14 (inactive); in [5], 0.858 (inactive); in assay [6], 1.05 (inactive); in assay [7], -0.484. For the same compound, the z-score in assay [8] was -1.82 (inactive); in [9], -3.87 (inactive); in assay [10], -7.33. In assay [2], this compound returned a composite z-score of 0.51.
On to `C[N+](C)(C)CCCCCCNC(=O)[C@H]1C[C@H]2C(=O)NCC(=O)N2[C@H]1c1ccc(O)cc1`, for which the z-score is 0.16 (inactive) in assay [1]; 1.76 (inactive) in assay [3]; 0.682 (inactive) in assay [4]; -1.2 (inactive) in assay [5]; -0.0189 (inactive) in assay [6]; -0.217 in assay [7]. Further, the z-score in assay [8] is 0.446 (inactive); in [9], 0.256 (inactive); in [10], 0.328. Also, the composite z-score in [2] was -0.455.
As to `CCCC[C@@H]1C[C@H]1[C@@H](NC(=O)c1ccccc1)c1ccc(C(F)(F)F)cc1`, the z-score is -0.903 (inactive) in [1]; -0.512 (inactive) in [3]; 0.0991 (inactive) in [4]; 0.162 (inactive) in assay [5]; 0.739 (inactive) in assay [6]; -0.295 in [7]. Further, the z-score in assay [8] is -0.3 (inactive); in [9] it was -0.742 (inactive); in assay [10], 0.689. In [2], the composite z-score stood at 0.361.
As to `Cc1ccc(S[C@]2(C(=O)NCC(F)(F)F)CC(=O)N(Cc3ccccc3)[C@@H]2c2ccc(CO)cc2I)cc1`, the z-score was -0.764 (inactive) in assay [1]; 4.23 (inactive) in [3]; 0.283 (inactive) in assay [4]; 0.173 (inactive) in assay [5]; 0.279 (inactive) in assay [6]; -0.404 in [7]. For the same compound, the results for the z-score in assay [8], in [9] and in assay [10] were 1.22 (inactive), -1.33 (inactive) and 0.776, respectively. In assay [2], this compound registered a composite z-score of 0.0355.
With `NCCCCCCNC(=O)[C@@H]1C[C@@H]2C(=O)N[C@@H](CCCCN)C(=O)N2[C@@H]1c1cccc(OCCO)c1`, the z-score in assay [1] was 0.68 (inactive); in assay [3] it was 3.51 (inactive); in [4], 0.289 (inactive); in [5] it was -0.147 (inactive); in assay [6], 0.472 (inactive); in [7], -0.447. Besides, the z-score in [8] was 0.937 (inactive); in assay [9] it was 1.02 (inactive); in assay [10], 1.01. Further, the composite z-score in [2] stood at 0.784.
For the compound `COC(=O)[C@@]1(Cc2ccc(F)cc2)[C@H]2c3cc(C(=O)N(C)C)n(Cc4cc(F)cc5c4OCOC5)c3C[C@H]2CN1C(=O)c1ccccc1`, the z-score is -0.62 (inactive) in assay [1]; 5.56 (inactive) in assay [3]; 0.0161 (inactive) in [4]; 0.366 (inactive) in [5]; -1.27 (inactive) in assay [6]; 1.16 in assay [7]. Also, the results for the z-score in assay [8], in assay [9] and in [10] were -0.508 (inactive), 0.966 (inactive) and -3.94, respectively. The composite z-score in assay [2] worked out at 0.487.
Regarding `Cc1ccc(S[C@]2(C(=O)NCCCN(C)C)CC(=O)N(C3CCCCC3)[C@@H]2c2ccc(CO)cc2)cc1`, the z-score in assay [1] is 0.344 (inactive); in assay [3], 4.64 (inactive); in assay [4], 0.695 (inactive); in assay [5], 2.17 (inactive); in assay [6] it was 0.819 (inactive); in assay [7], -0.358. The z-score was -2.24 (inactive) in [8], -2.06 (inactive) in assay [9] and -1.4 in [10]. Further, the composite z-score in [2] stood at 0.199.
Take `CN1C(=O)C2C=CC(C(O)C#Cc3ccccc3)N(Nc3ccccc3)C2C1=O` (stereo not given): the z-score was -0.877 (inactive) in assay [1]; 1.07 (inactive) in assay [3]; 0.783 (inactive) in [4]; 0.0989 (inactive) in assay [5]; 1.12 (inactive) in [6]; -1.19 in assay [7]. The figures for the z-score in assay [8], in assay [9] and in assay [10] were -1.22 (inactive), -4.71 (inactive) and -1.8, respectively. In assay [2], this compound gave a composite z-score of 0.545.
Take `C=CCOC(=O)[C@H]1[C@@H]2C(=O)O[C@@H](c3ccccc3)[C@@H](c3ccccc3)N2[C@@H](c2ccc(OCCOC(=O)[C@H]3C[C@H]4C(=O)N[C@@H](CC(C)C)C(=O)N4[C@H]3c3cccc(OCCO)c3)cc2)[C@]12C(=O)Nc1ccc(I)cc12`: the z-score in [1] is -0.811 (inactive); in [3], 2.5 (inactive); in [4], 1.3 (inactive); in assay [5] it was 0.844 (inactive); in assay [6], 0.963 (inactive); in assay [7], 0.547. The z-score in assay [8] was 1.35 (inactive); in [9], 1.6 (inactive); in assay [10], 1.14. This compound also yielded a composite z-score in [2] of -0.33.
Take `COCCCNC(=O)[C@]1(CCS(=O)(=O)c2ccccc2)N=C(c2ccc(OCCCO)cc2)O[C@@H]1c1ccccc1N=[N+]=[N-]`: the z-score is 0.308 (inactive) in [1]; 29.8 (active) in assay [3]; 28.1 (active) in [4]; 1.67 (inactive) in [5]; 2.02 (inactive) in [6]; 0.737 in assay [7]. Also, the z-score in assay [8] is 0.867 (inactive); in [9], 0.235 (inactive); in assay [10], -0.901. The same compound returned a composite z-score in assay [2] of -0.0087.
Regarding `COC(=O)C(CC#Cc1ccc2c(c1)[C@]1(C(=O)N2)[C@H](c2ccccc2OCCO)N2[C@H](c3ccccc3)[C@H](c3ccccc3)OC(=O)[C@H]2[C@@H]1C(=O)NC[C@H](O)c1ccccc1)C(=O)OC`, the z-score in [1] was 0.345 (inactive); in [3], 2.45 (inactive); in assay [4] it was 1.18 (inactive); in assay [5], 0.984 (inactive); in assay [6] it was 0.957 (inactive); in assay [7] it was 1.54. The z-score in assay [8] was 1.63 (inactive); in [9], 1.03 (inactive); in assay [10] it was 1.34. The composite z-score in assay [2] turned out to be 0.964.

Source of the values: PubChem BioAssay.
